The record followed here is PubChem BioAssay (NCATS).

Several values for one entry are separate records, joined by “and”; a condition that tells them apart may be missing. Identical values can stand only once. Results filed as inconclusive are left out. Some structures have more than one record in an assay (separate samples or runs), and their calls can disagree. Values without a mark were called inactive. Activity calls are given as the source filed them. Calls come from the whole dose curve; as a rule, active = well fitted inhibition curve with a large enough effect; inconclusive = small, poorly fitted or top-dose-only effect; inactive = flat fitted curve, though single readings scatter.

The subject of one test is CRL-7250. The test can be described thus: Cytotoxic Profiling of Annotated Libraries Using Quantitative High-Throughput Screening (AID 1296008). Particulars: Five cell lines viability, CellTiter-Glo ATP luminescence, 48-72 h; max response: stronger effect = lower value. The method in brief: (§1)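 Cytotoxicity was measured as CellTiter-Glo ATP luminescence, read after 10 min at room temperature. Compound treatment of the cells lasted 48 or 72 hr at 37 degrees Celsius in a qHTS format.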

The next test deals with KB-3-1. The description is as above. As to conditions: Five cell lines viability, CellTiter-Glo ATP luminescence, 48-72 h; max response: stronger effect = lower value. An outline of the steps: as §1
Background: Cellular ATP, detected with luciferase, serves as a proxy for viable cell number.

The subject of a further test is UISO. The test can be described thus: qHTS assay to identify novel small-molecules to repurpose for Merkel cell carcinoma treatment (AID 1296009). As to conditions: MCC and control cell lines, CellTiter-Glo viability, 72 h; series mostly up to 46 µM. An outline of the steps:
(§2)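 Cell viability measured by CellTiter-Glo following 72 hr compound treatment at 37 degree celsius, with NPC and MIPE libraries tested in 8- and 11-point concentration series.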

In test [1] the test system is HaCat. Briefly: Cytotoxic Profiling of Annotated Libraries Using Quantitative High-Throughput Screening (AID 1296008). As to conditions: Five cell lines viability, CellTiter-Glo ATP luminescence, 48-72 h; max response: stronger effect = lower value. The method in brief:
as §1

Test [2] concerns NIH3T3. The description is as above. As to conditions: Five cell lines viability, CellTiter-Glo ATP luminescence, 48-72 h; max response: stronger effect = lower value. The method in brief:
as §1

For another test, the system named is MCC-13. The test can be described thus: qHTS assay to identify novel small-molecules to repurpose for Merkel cell carcinoma treatment (AID 1296009). As to conditions: MCC and control cell lines, CellTiter-Glo viability, 72 h; series mostly up to 46 µM. The method in brief:
as §2

The subject of another test is MKL-1. The description is as above. As to conditions: MCC and control cell lines, CellTiter-Glo viability, 72 h; series mostly up to 46 µM. The method in brief:
as §2

The next test deals with MKL-2. The test is described as above. As to conditions: MCC and control cell lines, CellTiter-Glo viability, 72 h; series mostly up to 46 µM. An outline of the steps: as §2
The subject of a further test is MCC-26. The description is as above. Particulars: MCC and control cell lines, CellTiter-Glo viability, 72 h; series mostly up to 46 µM. An outline of the steps:
as §2

For a further test, the system named is HEK293. The test can be described thus: Cytotoxic Profiling of Annotated Libraries Using Quantitative High-Throughput Screening (AID 1296008). Particulars: Five cell lines viability, CellTiter-Glo ATP luminescence, 48-72 h; max response: stronger effect = lower value. The method in brief:
as §1

In test [3] the test system is HACAT. The test can be described thus: qHTS assay to identify novel small-molecules to repurpose for Merkel cell carcinoma treatment (AID 1296009). Particulars: MCC and control cell lines, CellTiter-Glo viability, 72 h; series mostly up to 44.8 µM. The method in brief: as §2
(Quantitative high-throughput screening tests each substance at several concentrations.)

For test [4], the system named is NIH3T3. The test is described as above. Particulars: MCC and control cell lines, CellTiter-Glo viability, 72 h; at 44.8 µM (top of the series) unless noted. An outline of the steps:
as §2
% is set by controls: 0 for no effect and ±100 for the full control effect; potency is the fitted concentration of half-maximal effect.
Note: nearly all actives have a fitted effect of over 60% in size.

As for `Cc1cc(C(=O)N2CCN(c3cccc(Cl)c3)CC2)n(-c2ccccc2)n1`, the Potency in the test on CRL-7250 was 4.69 µM (active) and 5.8 µM (active); with KB-3-1, 833 nM (active) and 1.64 µM (active); in the test with UISO it was 1.66 µM (active).
Turning to `C[C@@H](Oc1cc(-c2cnn(C3CCNCC3)c2)cnc1N)c1c(Cl)ccc(F)c1Cl`, the Potency in the test on CRL-7250 is 11.8 µM (active) and 20.6 µM (active) and 23.1 µM (active); in the test with HaCat [1] it was 13 µM (active) and 10.3 µM (active); in the test on KB-3-1 it was 6.51 µM (active); with NIH3T3 [2] it was 3.72 µM (active) and 2.91 µM (active) and 5.17 µM (active); in the test with MKL-1, 13.2 µM (active); with UISO, 14.8 µM (active). For the same compound, the Potency result in the test with MCC-13 was “inactive”.
Regarding `CCn1nnc2c(N3CCOCC3)nc(-c3ccc(NC(=O)Nc4ccc(C(=O)N5CCN(C)CC5)cc4)cc3)nc21`, the Potency in the test on CRL-7250 is 65.1 nM (active); in the test with HaCat [1] it was 662 nM (active) and 1.16 µM (active); in the test on KB-3-1 it was 11.8 nM (active) and 146 nM (active); with NIH3T3 [2], 517 nM (active); in the test with MKL-2, 0.0105 µM (active); in the test on UISO, 0.0332 µM (active). For the same compound, in the test with MCC-13, the Potency entry is “inactive”.
On to `Cn1c2cc(S(C)=O)sc2c2cnn(Cc3cccc(N)c3)c(=O)c21` (configuration not stated), for which the max response in the test on CRL-7250 is 0.238%; in the test with HaCat [1], -2.01%; in the test on KB-3-1, -13.5%; in the test with NIH3T3 [2] it was -11.6%. The Potency entry in the test on MCC-13, in the test with MCC-26, with MKL-1 and in the test on MKL-2 was “inactive” each time.
Regarding `Cc1c(NC(=O)OC[C@@H]2COCCN2)cn2ncnc(Nc3ccc4c(cnn4Cc4cccc(F)c4)c3)c12`, the Potency was 14.8 µM (active) and 23.1 µM (active) in the test with HEK293; 4.69 µM (active) and 2.91 µM (active) with HaCat [1]; 20900 nM (active) in the test on NIH3T3 [2]. The max response with KB-3-1 is -29.5%; in the test on NIH3T3 [2], 3.43%. For the same compound, the Potency result in the test on MCC-13, in the test with MCC-26 and in the test on MKL-1 was “inactive” in each case.
Consider `COc1ccc(CC2c3cc(OC)c(OC)cc3CC[N+]2(C)CCC(=O)OCCCCCOC(=O)CC[N+]2(C)CCc3cc(OC)c(OC)cc3C2Cc2ccc(OC)c(OC)c2)cc1OC` (configuration not stated), for which the max response is -0.557% in the test with CRL-7250; 3.6% in the test with HaCat [1]; 4.25% and 0.363% with KB-3-1; -6.84% with NIH3T3 [2]. In addition, the activity change, negative = cytotoxicity was -6.08% [at 9.22 µM] with MCC-13; 2.59% [at 9.22 µM] in the test on MCC-26; -7.93% [at 9.22 µM] in the test with MKL-1; -23.6% [at 9.22 µM] in the test on MKL-2; -1.41% [at 9.22 µM] in the test on UISO.
With `Cc1ccc(C(=O)Nc2cccc(C(F)(F)F)c2)cc1-c1ccc2nc(NCCN3CCOCC3)ncc2c1`, the Potency in the test on CRL-7250 is 4.18 µM (active) and 7.31 µM (active); with HaCat [1], 6510 nM (active); in the test on KB-3-1, 16.6 µM (active); with NIH3T3 [2], 10.5 µM (active) and 18.4 µM (active); in the test with MCC-13 it was 11.8 µM (active); in the test on MCC-26, 18.7 µM (active). For the same compound, in the test with MKL-2, the Potency entry was “inactive”.
`NCC(=O)Nc1ccc(-n2nc(C(F)(F)F)cc2-c2ccc3c(ccc4ccccc43)c2)cc1`: the max response was -6.6% with CRL-7250, -18.9% with HaCat [1] and -0.49% in the test on NIH3T3 [2]. In addition, in the test on KB-3-1, the Potency is 26.4 µM (active) and 23.1 µM (active). Moreover, the Potency result with MCC-13, in the test with MCC-26, with MKL-1 and with MKL-2 was “inactive” throughout.
For `COc1cccc2c(NCc3ccccc3)nc(-n3c(N)nc4ccccc43)nc12`, the Potency with CRL-7250 was 8330 nM (active); in the test on NIH3T3 [2], 10500 nM (active); in the test with MKL-1 it was 9.35 µM (active); in the test with MKL-2, 4.69 µM (active); in the test on UISO, 6.62 µM (active). Also, the max response in the test on KB-3-1 was -11.5%.
Turning to `CC=C1NC(=O)[C@H]2CSSCCC=C[C@H](CC(=O)N[C@H](C(C)C)C(=O)N2)OC(=O)[C@H](C(C)C)NC1=O`, the Potency with CRL-7250 was 18.7 nM (active); in the test with HaCat [1], 37.2 nM (active); with NIH3T3 [2], 46.9 nM (active); in the test on MCC-13, 0.235 µM (active); in the test with MCC-26 it was 0.0662 µM (active); in the test with MKL-2, 0.0166 µM (active). In addition, in the test with UISO, the Potency is 0.0166 µM (active).
As for `Nc1ncnc2c1c(-c1cccc(OCc3ccccc3)c1)cn2C1CC(CN2CCCC2)C1` (configuration not stated), the Potency with HEK293 is 13.2 µM (active) and 5.17 µM (active); in the test on KB-3-1 it was 18.7 µM (active); in the test on NIH3T3 [2], 14.8 µM (active) and 16.4 µM (active); in the test on UISO, 10.5 µM (active). For the same compound, the max response with HaCat [1] was -11.4%. Besides, the compound was called inactive with HaCat [1]. Moreover, the Potency entry in the test on HACAT [3] and with MCC-13 was “inactive” throughout.
For `C=C1C(=CC=C2CCC[C@]3(C)[C@@H]([C@H](C)C=C[C@H](C)C(C)C)CC[C@@H]23)C[C@@H](O)C[C@@H]1O`, in the test with CRL-7250, the max response is -0.207%. Further, the compound was classed as inactive in the test with HaCat [1] and in the test with KB-3-1. Further, the Potency entry in the test with HACAT [3] is “inactive”. For the same compound, the Potency in the test with MCC-26 was 14.8 µM (active); with MKL-1, 1.18 µM (active); in the test on MKL-2, 0.332 µM (active); in the test on UISO, 8.33 µM (active).
`Clc1cccc(-n2nnnc2NCc2ccccc2Oc2ccccn2)c1Cl`: the outcome in the test with CRL-7250, with NIH3T3 [2] and in the test with NIH3T3 [4] was inactive. For the same compound, the max response in the test with HaCat [1] was -3.03% and -4.47%; with KB-3-1, -10.9% and -7.38%. Further, the Potency result in the test with MCC-13, with MCC-26, with MKL-1, in the test with MKL-2 and in the test on UISO was “inactive” each time.
Consider `Cc1nc2ccc(CN(C)c3ccc(C(=O)N[C@@H](CCC(=O)O)C(=O)O)s3)cc2c(=O)[nH]1`, for which the values for the max response in the test with CRL-7250 and in the test with KB-3-1 were -19.7% and 1.14%, respectively. Also, the Potency is 33.2 nM (active) with HaCat [1] and 119 nM (active) in the test on NIH3T3 [2]. The Potency result in the test with MCC-26 and with MKL-2 was “inactive” each time.
